# An excerpt weighted towards active compounds, which were near 21% of everything screened.
# Pf growth 96h: P. falciparum growth inhibition at 96 hour, primary screen for plastid delayed-death inhibitors. P. falciparum luciferase reporter growth, 96 h. 320,000 compounds, 6.9% hits. AID 504834. Potency, µM (top dose mostly 28.7 µM), for the others: at the highest dose activity change, negative = inhibition, most hits filed as inhibitors; further: potency means the concentration at half of the fitted maximal effect; on the % scale 0 is the no-effect control and ±100 the full control effect
#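 P. falciparum expressing integrated firefly luciferase, in erythrocytes at 2% hematocrit, 0.05% parasitemia, incubated with compounds 96 h at 37 C, 5% CO2. Growth inhibition read as loss of luminescence; two-generation exposure targets delayed-death apicoplast inhibitors.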
# Shiga inhibitor: blocks Shiga toxin action in Vero cells | Vero cells, Shiga toxin protein synthesis inhibition reporter | 290,000 compounds, 9.2% hits | inhibition, % at 38.7 µM; in the data active means inhibition mostly above about 28%, no sharp cut-off; inactive means mostly below about 43%; further: 0% is about no effect
# Pf growth 48h: P. falciparum growth inhibition at 48 hours (one generation); 310,000 compounds, 5.9% hits; Potency, µM (doses to about 28.7 µM), without a hit: top-dose activity change, negative = inhibition, most hits filed as inhibitors; P. falciparum luciferase growth in erythrocytes, 48 h; further: potency means the concentration at half of the fitted maximal effect; on the % scale 0 is the no-effect control and ±100 the full control effect
#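 First compound was added to culture medium, then infected red cells at 0.1% parasitemia and 2% hematocrit (final). After incubation at 37 C under 5% CO2, luciferase detection reagent was dispensed and light output recorded.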
# Cycloheximide cs: counter-screen hit for Shiga toxin inhibitors, cycloheximide | cell reporter, cycloheximide protein synthesis inhibition counterscreen | max response, % | 300,000 compounds, 12% hits | AID 2314; in the data active means max response mostly above about 13%, no sharp cut-off; inactive means mostly below about 14%; further: read at 38.3 µM for the half of the compounds with a filed dose; 0% is about no effect
# Active calls of the source: *; ? = inconclusive; . = no result shown; [ ] = another dose, or the depositor's remark. Unless noted, the call rests on the fitted dose curve; in most records, active means well fitted inhibition curve with a large enough effect; inconclusive means small, poorly fitted or top-dose-only effect, or another doubt; inactive means no such curve, though single readings can be large or run the other way.
SMILES,Pf growth 96h,Shiga inhibitor,Pf growth 48h,Cycloheximide cs
CC(CN1CCCCC1)OC(=O)c1ccco1 (stereo not drawn),?,-2.3,14.9%,-7.1
CC(=O)OCC1=C(C(=O)O)N2C(=O)C(NC(=O)CCn3nc(C(F)(F)F)c(Br)c3C3CC3)C2SC1 (stereo not drawn),17.5%,23.0,7.4%,-2.2
CC(C)c1ccc(S(=O)(=O)N2CCN(C(C)C(=O)N3CCCC3)CC2)cc1 (stereo not drawn),11.7µM*,.,?,.
Cc1cccc(NS(=O)(=O)c2ccc(C)c(C(=O)N(C)C3CCN(C)CC3)c2)c1,12.0%,.,10.9%,.
O=C(CN1CCN(C(=O)c2ccco2)CC1)Nc1cc(Cl)ccc1Cl,35.1%,-13.5,1.04µM*,1.5
Cc1ccc(C)c(-n2cc(CN3CCCN(C=O)CC3)c(-c3ccccc3)n2)c1,?,6.8,-1.3%,0.5
COCCn1nnnc1C(c1cc2cc(OC)ccc2[nH]c1=O)N1CCC(Cc2ccccc2)CC1 (stereo not drawn),-4.8%,13.7,11.7µM*,1.0
Nc1cc([N+](=O)[O-])cc2oc(-c3ccccc3)cc12,12.1%,53.5*,128.7%,53.0*
COc1cc(-c2c(C#N)c(N)nc3[nH]c(=S)[nH]c(=O)c23)ccc1O,25.6%,-4.7,.,-4.3
O=c1cc(NCc2ccc3c(c2)OCO3)[nH]c(=O)n1-c1ccc(Cl)cc1,14.5%,1.5,-14.7%,2.9
Nc1nc(N2CCN(C/C=C/c3ccccc3)CC2)nc2ccccc12,-2.2%,-8.9,11.7µM*,-2.9
O=C(COC(=O)c1nc(Cl)ccc1Cl)c1ccccc1Cl,39.3%,.,-3.8%,.
O=C(CN1CCN(C(=O)c2ccco2)CC1)Nc1ccc2c(c1)OCCO2,28.0%,90.8*,62.2%,27.2*
COc1ccc(/C=N/N2CCN(Cc3ccccc3)CC2)cc1,73.7%,3.7,15.6%,2.0
CN(C)CCCN(C(=O)c1ccc([N+](=O)[O-])s1)c1nc2cc3c(cc2s1)OCCO3,13.1%,19.9,22.1%,11.8*
CC(=O)N1CCOc2ccc(S(=O)(=O)N3C(C)CCCC3C)cc21 (stereo not drawn),15.0%,-3.9,57.1%,-2.6
CCN(CC)c1ccc(/C=N/NC(=O)c2c(Cl)c(C)nn2C)cc1,23.8%,4.1,0.0%,-1.3
Cc1nn(-c2ccc(C(=O)O)cc2)c(C)c1Cl,34.5%,57.6*,52.6%,25.2*
COc1ccccc1N=Cc1c(C)c(C#N)c2[nH]c3ccccc3n2c1=O,36.0%,36.4,11.6%,18.2*
COC(=O)c1ccc(C(=O)OC)c(NC(=O)CSc2cccc[n+]2[O-])c1,1.17µM*,5.1,?,5.8
CCO[C@H]1OC(C(=O)Nc2ccccc2)=C[C@@H](c2ccc(C(F)(F)F)cc2)[C@@H]1CCCO,?,-4.5,?,-2.4
COc1ccc(Nc2oc(COc3ccc(Cl)cc3)nc2C#N)cc1,1.3%,-3.4,?,1.9
O=C(/C=C/c1ccccc1Cl)c1cccnc1,66.4%,2.8,.,5.5
CC(=O)N1CCN(C(=O)CSc2nc3c(cnn3-c3ccccc3)c(=O)[nH]2)CC1,4.9%[5.75 µM],77.6*,0.5%,38.2*
CN1CCCN(S(=O)(=O)c2ccc(O)c(C(=O)O)c2)CC1,-7.5%,-11.1,-3.8%,-0.7
SMILES,Pf growth 96h,Shiga inhibitor,Pf growth 48h,Cycloheximide cs
NC(=O)[C@@H]1CCCNc2c(I)cc([N+](=O)[O-])cc2C(=O)N[C@@H](CO)C(=O)N[C@@H](Cc2ccc(O)cc2)C(=O)N1,-1.8%,-21.3,15.0%,-4.3
Cc1ccc(-n2nc3c(c2NC(=O)c2cccs2)CS(=O)(=O)C3)c(C)c1,0.586µM*,-3.0,21.9%,-4.7
Cc1ccc2c(c1)C(=O)CC1(CCCC1)O2,91.9%,13.7,49.2%,-1.4
CCOc1ccccc1Nc1nc(N)nc(CSc2nccc(C)n2)n1,26.4%,-12.2,-2.2%,-1.6
CCCC1=[N+](CC(=O)c2ccc(C)cc2)CCn2cccc21,?,-6.0,10.4µM*,1.2
COc1ccc2[nH]c3c(c2c1)CCNC3c1ccc([N+](=O)[O-])o1 (stereo not drawn),6.9%,8.9,13.1µM*,9.4
O=C(Nc1ccc(Br)c(Cl)c1)c1ccco1,-9.1%,75.9*,-6.4%,41.2*
Cc1cc(C)n2nc(C(=O)OCC(=O)NNC(=O)c3ccccc3)nc2n1,43.1%,.,11.2%,.
COc1ccc(N(CCC#N)C(=O)/C(C#N)=C/c2cccs2)cc1,4.0%,14.5,?,19.6
Cc1oc(-c2ccccc2Cl)nc1CS(=O)CC(=O)NCc1ccccc1Cl (stereo not drawn),?,-0.8,3.9%,-2.4
COc1ccc(C(=O)C2CCCN(C(=O)c3cccnc3OC)C2)c(C)c1 (stereo not drawn),-17.4%,25.4,?,6.9
Cc1cc(NC(=O)CCC(=O)N(Cc2ccco2)C2(C(=O)NC3CCCCC3)CCCCC2)no1,1.31µM*,-6.5,-24.7%,-4.1
O=C(c1cccc([N+](=O)[O-])c1)n1nc(-c2ccccc2)nc1NCc1ccccc1,-27.4%,47.7*,33.6%,20.0*
c1ccc(CSc2ccc(-c3cccs3)nn2)cc1,155.5%,40.1*,200.3%,31.0*
CC(C)(C)c1cc(/C=C2\NC(=O)NC2=O)cc(C(C)(C)C)c1O,199.6%,30.1,?,25.4*
CCCCN1C(=O)N(C)C2NC(=S)NC21 (stereo not drawn),20.7%,12.3,2.9%,-1.8
O=C1/C(=C/c2cccs2)SC(=S)N1CCC(=O)N1CCCCC1CCO (stereo not drawn),11.7µM*,120.6*,?,38.5*
O=C(Nc1ccccc1)N1CCOCC1,26.2%,-9.6,2.2%,-1.8
CC(=O)Nc1ccc2nc3c(=O)[nH]c(=O)[nH]c3nc2c1,.,7.5,.,-2.4
COc1ccc(C(CC(=O)Nc2nccs2)n2cccc2)cc1 (stereo not drawn),0.0%,150.2*,112.9%,30.8*
O=C(Nc1nc2ccc([N+](=O)[O-])cc2s1)c1ccco1,162.6%,44.2,155.6%,27.4*
COc1ccc(NC(=O)NC(C)c2ccccc2)cc1 (stereo not drawn),-29.3%,-9.3,10.5%,-1.7
O=C(NC(=O)N1CCN(C(c2ccccc2)c2ccccc2)CC1)c1ccccc1,?,2.9,13.1µM*,-3.9
COc1ccccc1CCC(=O)Nc1cccc(S(=O)(=O)N2CCCCCC2)c1,-29.1%,.,?,.
CCCCOc1ccc(-c2nnn(CC(=O)NCc3ccco3)n2)cc1,0.0%,68.9*,48.1%,30.8*
O=S(=O)(CCc1nc2ccccc2[nH]1)c1ccc(Br)cc1,10.4µM*,-1.8,?,-2.4
COc1ccc(N2CC(C(=O)Nc3c(C(N)=O)oc4ccccc34)CC2=O)cc1 (stereo not drawn),-3.0%,.,?,.
O=C(Nc1ccc2c(c1)OCO2)c1cc(-c2cccnc2)nc2ccccc12,?,71.4,0.0%,16.0*
